A selection: hits, their analogues and other compounds. The true share with any hit is near 8.3%.
Giardia kill – Giardia lamblia killing; Giardia lamblia trophozoite viability; activity change, % at 7.66 µM, hits read low; hit rate 0.15% among 340,000; AID 540267; in the data active means activity change below about -80%; inconclusive means between about -30% and that limit;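 further: parasites exposed to compound for two days anaerobically before the ATP read; on the % scale 0 is the no-effect control and ±100 the full control effect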
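Trophozoite viability was measured as ATP-dependent luminescence, read 15-30 min after reagent addition. Before that, parasites at 100 cells/well were exposed to compounds for 48 h, anaerobically, at 37 deg C.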
BCR signal inh – blocks chronic active B-cell receptor signaling; ABC-DLBCL IkBa-CBG/CBR reporter, luminescence ratio, 4 h; Potency, µM (top dose mostly 46.1 µM), inactives show top-dose activity change, negative = inhibition, hits mostly inhibitors; hit rate 0.05% among 340,000; active means well fitted inhibition curve with a large enough effect in the signal ratio, with a control signal flat, not every such curve was filed as active; inconclusive means small, poorly fitted or top-dose-only effect, or effect the other way, or a change in a side signal; the % refers to the signal ratio;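 further: potency means the concentration at half of the fitted maximal effect; plate controls were basal doxycycline-induced cells for no effect and cells given 10 µM MG132 for full effect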
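Doxycycline induced both beetle luciferases in TMD8 lymphoma cells; IKK-driven degradation limits the IkappaBalpha-fused green signal, while red luminescence normalises for cell number and nonspecific effects. Compounds tested up to 46 uM, 4 hrs.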
VP16 counter – inhibits Gal4-VP16 luciferase reporter, ROR gamma counter-screen; Drosophila S2 Gal4-VP16 UAS-luciferase, luminescence, 20 h; Potency, µM (titrated, usually from 53.6 µM), inactives show at the top dose activity, negative = inhibition, usual class: inhibitors; hit rate 3.5% among 310,000; AID 2546;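 further: Gal4-VP16 expression switched on by copper sulfate through the metallothionein promoter; potency means the concentration at half of the fitted maximal effect; on the % scale 0 is the no-effect control and ±100 the full control effect; nearly all actives have a fitted effect of over 50% in size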
MCF10A rerep – induces DNA re-replication in MCF 10a normal breast cells. MCF 10A DNA re-replication, Hoechst nuclear intensity, 48 h. Potency, µM (titrated, usually from 46.1 µM), for the others: at the highest dose activity, positive = re-replication, most hits filed as activators. hit rate 2.9% among 350,000; further: potency means the concentration at half of the fitted maximal effect; % of control where 0% means no effect; nearly all actives have a fitted effect of over 50% in size
SW480 rereplic – inducers of DNA re-replication in SW480 colon cancer cells; Potency, µM (top dose mostly 46.1 µM), inactives show at the top dose re-replication activation, hits mostly activators; hit rate 1.8% among 340,000; SW480 DNA re-replication, Hoechst DNA content imaging, 48 h; AID 624297; further: potency means the concentration at half of the fitted maximal effect; % of control where 0% means no effect; nearly all actives have a fitted effect of over 55% in size
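Quantitative HTS format with DMSO vehicle controls; 48 hr drug incubation at 37 C, then 40 min Hoechst staining and scanning imager measurement at 405 nm excitation.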
RORg inh – ROR gamma (mouse) transcription inhibition; Potency, µM (highest dose often 53.6 µM), inactives show top-dose activity change, negative = inhibition, actives largely listed as inhibitors; P51450; Drosophila S2 Gal4-RORgamma UAS-luciferase reporter, 20 h; hit rate 5.4% among 310,000; further: potency means the concentration at half of the fitted maximal effect; on the % scale 0 is the no-effect control and ±100 the full control effect; nearly all actives have a fitted effect of over 60% in size
Target sequence (P51450 whole entry, looked up, the tested form may be a part): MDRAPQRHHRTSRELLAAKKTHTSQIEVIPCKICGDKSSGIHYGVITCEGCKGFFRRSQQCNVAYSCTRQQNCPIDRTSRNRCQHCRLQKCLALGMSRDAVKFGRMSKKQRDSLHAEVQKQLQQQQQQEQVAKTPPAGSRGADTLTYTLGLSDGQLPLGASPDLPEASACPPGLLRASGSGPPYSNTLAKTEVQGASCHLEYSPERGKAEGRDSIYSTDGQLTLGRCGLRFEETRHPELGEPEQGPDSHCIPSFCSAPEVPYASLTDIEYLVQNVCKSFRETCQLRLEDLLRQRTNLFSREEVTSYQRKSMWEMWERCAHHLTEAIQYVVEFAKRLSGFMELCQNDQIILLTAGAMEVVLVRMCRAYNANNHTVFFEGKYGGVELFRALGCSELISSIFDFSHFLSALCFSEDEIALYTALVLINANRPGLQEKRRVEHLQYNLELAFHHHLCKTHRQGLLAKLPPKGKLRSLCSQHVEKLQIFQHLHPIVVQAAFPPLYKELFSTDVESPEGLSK
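Stably transfected Drosophila Schneider cells are the test system, with ROR gamma fused to Gal4 and luciferase under UAS control; luminescence is read after 20 hr of 700 uM copper sulfate induction at ambient temperature.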
An asterisk follows results filed as active; ! = a repeat was not active; [ ] = another dose, or the depositor's remark. Unless noted, the call rests on the fitted dose curve; in most records, active means well fitted curve in the direction sought with a large enough effect; inconclusive means small, poorly fitted or top-dose-only effect, or another doubt; inactive means no such curve, though single readings can be large; an effect the other way counts as inactive or inconclusive.

`Cc1cccc(Cn2nc(-n3cccc3)c3c(C)cc(C)nc32)c1` gave Giardia kill -17, BCR signal inh 2%, VP16 counter 7%, MCF10A rerep -7%, SW480 rereplic -11% and RORg inh -2%.
Screening Cc1ccc(C(=O)N/N=C/c2ccc([N+](=O)[O-])s2)cc1 returned Giardia kill -93*, BCR signal inh 0%, VP16 counter 1.3µM*, MCF10A rerep 24%, SW480 rereplic inconclusive and RORg inh 0.71µM*.
Screening CCC(=O)Nc1ccc(C2C(=O)c3ccccc3C2=O)cc1 returned Giardia kill -82*, BCR signal inh -4%, VP16 counter inconclusive, MCF10A rerep 5%, SW480 rereplic 2% and RORg inh inconclusive.
`Cc1ccc(/C=C/C(=O)NC(=S)N2CCN(C)CC2)cc1` gave Giardia kill -5, BCR signal inh -3%, VP16 counter 13µM*, MCF10A rerep 14%, SW480 rereplic -43% and RORg inh 14µM*.
For CC12CC3CC(C)(C1)CC(C(=O)NC1=NCCS1)(C3)C2 the results were Giardia kill -7, BCR signal inh inconclusive, VP16 counter 7.9µM*, MCF10A rerep 8%, SW480 rereplic 3% and RORg inh 2.8µM*.
Screening Cc1cc2ncn(/N=C/c3cccnc3)c2cc1C returned Giardia kill -15, BCR signal inh -5%, VP16 counter -29%, MCF10A rerep 1%, SW480 rereplic 5%[9.22 µM] and RORg inh 15%.
`O=C(COc1ccccc1)NC1=NCCS1` gave Giardia kill 11, BCR signal inh inconclusive, VP16 counter 11%, MCF10A rerep -2%, SW480 rereplic 0% and RORg inh -20%.
`COc1ccc(S(=O)(=O)Nc2ccccc2C(=O)NCc2ccco2)cc1Br` gave Giardia kill -3, VP16 counter -5%, MCF10A rerep 12%, SW480 rereplic -7% and RORg inh 0%.
`O=C(NCC12CC3CC(CC(C3)C1)C2)c1nn2c(c1Cl)NC(c1ccco1)CC2C(F)(F)F` (stereo not drawn) gave Giardia kill 8, BCR signal inh -5%, VP16 counter 14µM*, MCF10A rerep inconclusive, SW480 rereplic -1%[9.22 µM] and RORg inh inconclusive.
CC(C)n1c(=N)c(C(=O)NCCc2ccccc2)cc2c(=O)n3ccccc3nc21 was read as Giardia kill 7, BCR signal inh 1%, VP16 counter -4%, MCF10A rerep 13µM*, SW480 rereplic 23µM* and RORg inh -11%.
`Cc1cc(C2=NNC(=NC3CC3)SC2)c(C)n1Cc1ccco1` gave Giardia kill -25, BCR signal inh -7%, VP16 counter -3%, MCF10A rerep 6.5µM* and RORg inh inconclusive.
`Cc1cc(/C=C2\NC(=S)N(C)C2=O)ccc1N1CCCC1` gave Giardia kill 20, BCR signal inh 6%, VP16 counter inconclusive, MCF10A rerep 2%, SW480 rereplic 17% and RORg inh 3.5µM*.
`Cc1ccccc1OCC(=O)N/N=C/c1ccncc1` gave Giardia kill 14, BCR signal inh -8%, VP16 counter inconclusive, MCF10A rerep 2%, SW480 rereplic -8% and RORg inh 7%.
`C=CCOc1ccc(C(=O)n2cc(C(=O)OC)c3ccccc32)cc1` gave Giardia kill -8, BCR signal inh 3%, VP16 counter -6%, MCF10A rerep inconclusive, SW480 rereplic -6% and RORg inh 36%.
For CCCCCCCCNC(C)C(O)c1ccc(SC(C)C)cc1 (stereo not drawn) the results were Giardia kill 3, BCR signal inh -2%, VP16 counter inconclusive, MCF10A rerep 24µM*!, SW480 rereplic inconclusive and RORg inh 11µM*!.
`Cc1ccc(S(=O)(=O)Nc2cccc(-n3cnnn3)c2)cc1C` gave Giardia kill 16, BCR signal inh 1%, VP16 counter -16%, MCF10A rerep 0%, SW480 rereplic 3% and RORg inh 29%.
`COc1ccc(C(=O)N(C)C2CCN(C)CC2)cc1S(=O)(=O)Nc1cc(Cl)ccc1Cl` gave Giardia kill -21, BCR signal inh -1%, VP16 counter -13%, MCF10A rerep 0%, SW480 rereplic -23% and RORg inh -6%.
`CCOc1ccc(NC(=O)CN(C)C(=O)c2cc(S(=O)(=O)N3CCCCCC3)ccc2OC)cc1OCC` gave Giardia kill 7, BCR signal inh -1%, MCF10A rerep 1% and SW480 rereplic -4%.
Cc1cccn2c(=O)c3cc(C(=O)NCc4cccnc4)c(=N)n(C(C)C)c3nc12 was read as Giardia kill 10, BCR signal inh 2%, VP16 counter -2%[0.365 µM], MCF10A rerep inconclusive, SW480 rereplic inconclusive and RORg inh -18%.
Cc1ccc(S(=O)(=O)N2CCC(C(=O)NCc3ccncc3)CC2)cc1 was read as Giardia kill -1, BCR signal inh inconclusive, VP16 counter -3%, MCF10A rerep 15%, SW480 rereplic -6% and RORg inh -6%.
c1ccc2c(c1)ncn2CCC1CCCCC1 was read as Giardia kill -3, BCR signal inh 3%, VP16 counter -91%, MCF10A rerep 15%, SW480 rereplic inconclusive and RORg inh 7.9µM*.
`COc1ccccc1N1C(=O)c2ccc(C(=O)Nc3ccc(C(=O)O)cc3)cc2C1=O` gave Giardia kill -19, BCR signal inh 3%, VP16 counter 4%, MCF10A rerep -1%, SW480 rereplic -8% and RORg inh 18%.
Screening COc1cc(C(=O)Nc2nc3ccccc3[nH]2)cc(OC)c1OC returned Giardia kill 2, BCR signal inh inconclusive, VP16 counter 10µM*, MCF10A rerep 0%, SW480 rereplic 12% and RORg inh 10µM*.
`COc1ccc(OC)c(CCNC(=O)CSc2ccsc2[N+](=O)[O-])c1` gave Giardia kill inconclusive, BCR signal inh inconclusive, VP16 counter 24%, MCF10A rerep 6%, SW480 rereplic -4% and RORg inh 37%.
For CCCNC(=O)COc1ncnc2sccc12 the results were Giardia kill 2, BCR signal inh -2%, VP16 counter -8%, MCF10A rerep -4%, SW480 rereplic -2% and RORg inh -13%.
For COc1ccc(-n2nnnc2SCC(=O)NCCc2ccccc2)cc1OC the results were Giardia kill -8, BCR signal inh -6%, VP16 counter 20%, MCF10A rerep -11%, SW480 rereplic -2% and RORg inh -1%.
For CC(C)C(Cl)=NOC(=O)Nc1ccc(F)cc1 the results were Giardia kill -18, MCF10A rerep 3.3µM* and SW480 rereplic inconclusive.

Source: PubChem BioAssay (National Center for Advancing Translational Sciences (NCATS))
